In PubChem BioAssay (EPA / NIEHS):
The source made the active and inactive calls. How the source made its calls: active means hit-call score of the fitted dose curve at least 0.9, where 1 is the maximum; inactive means score below 0.9.

Legend:
[1] = ATG_CRE_CIS: Attagene CIS-FACTORIAL HepG2 Assay for human cAMP Responsive Element (CRE) binding protein 3 (AID 2282926); details: HepG2 CRE cis-reporter, Attagene multiplexed mRNA; actives raise or lower the signal
In short: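 Induced reporter mRNA from a CRE cis element, measured in HepG2 among many multiplexed units at 24 h. Detection used RT-PCR plus capillary electrophoresis of fluorescent fragments; DMSO served as negative control.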

[2] = target: CCAAT/enhancer-binding protein beta (Homo sapiens) (UniProt P17676); assay: ATG_C_EBP_CIS: Attagene CIS-FACTORIAL HepG2 Assay for human CCAAT/Enhancer Binding Protein (C/EBP) beta (AID 2282927); details: HepG2 Attagene cis-factorial transcription factor reporter; actives raise or lower the signal
In short: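 Endogenous C/EBPb-driven reporter transcripts measured in transfected human HepG2 cells at 24 h via RT-PCR and capillary electrophoresis of labelled fragments. Activity fitted in both directions relative to DMSO baseline.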

[3] = ATG_CMV_CIS: Attagene CIS-FACTORIAL HepG2 Assay for human CMV (Internal Marker) (AID 2282928); details: HepG2 CMV promoter reporter, transcription factor profiling; actives raise or lower the signal;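 further: endpoint acts as a background internal control marker rather than a target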
In short: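 Readout: fluorescent reporter cDNA fragments separated by capillary electrophoresis after RT-PCR and HpaI cut. Cells: HepG2 carrying transfected cis-promoter reporter constructs, dosed 24 h. Endpoint serves as background internal-marker control, fit bidirectionally versus DMSO.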

[4] = ATG_DR4_LXR_CIS: Attagene CIS-FACTORIAL HepG2 Assay for human Liver X Receptor (LXR), DR4 submotif (AID 2282929); details: HepG2 Attagene DR4 cis-reporter, mRNA transcription; actives raise or lower the signal
In short: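 DR4 cis-reporter in HepG2, 24 h exposure. Detection: RT-PCR, 6-FAM labelling, CE fragment analysis. Endpoint fitted bidirectionally, DMSO = baseline.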

[5] = target: Aryl hydrocarbon receptor (Homo sapiens) (UniProt P35869); assay: ATG_Ahr_CIS: Attagene CIS-FACTORIAL HepG2 Assay for human Aryl Hydrocarbon Receptor (Ahr) (AID 2282930); details: HepG2 AhR cis-factorial reporter transcription; actives raise or lower the signal
In short: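 Reporter mRNA levels, quantified by RT-PCR and fluorescent capillary electrophoresis, reflect endogenous AhR transcriptional activity in HepG2 cells carrying transfected cis-promoter reporter constructs. Readout at 24 h post-dose; gain or loss fitted against DMSO baseline.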

[6] = ATG_AP_1_CIS: Attagene CIS-FACTORIAL HepG2 Assay for human Activator Protein 1 (AP-1) (AID 2282931); details: HepG2 Attagene cis-factorial AP-1 reporter mRNA; actives raise or lower the signal
In short: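 Cis-regulated reporter units transiently expressed in HepG2 report endogenous transcription-factor activity. Signal: reporter mRNA at 24 h, via RT-PCR and fluorescent capillary electrophoresis. Endpoint derived by bidirectional fitting, DMSO as negative control.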

[7] = ATG_AP_2_CIS: Attagene CIS-FACTORIAL HepG2 Assay for human Activator Protein 2 (AP-2) (AID 2282932); details: HepG2 AP-2 cis-reporter, Attagene transcription factor profiling; actives raise or lower the signal
In short: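 Endogenous transcription factor activity is reported through transfected multiplex reporter constructs in HepG2, after 24 h of compound exposure. Transcripts were quantified by RT-PCR and capillary electrophoresis of fluorescent fragments. Bidirectional fit against DMSO.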

[8] = ATG_BRE_CIS: Attagene CIS-FACTORIAL HepG2 Assay for human Bone Morphogenetic Protein (BMP) Response Element (BRE) (AID 2282933); details: HepG2 BMP response element reporter, Attagene transcription factor profiling; actives raise or lower the signal
In short: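 Read-out: reporter mRNA induction quantified by RT-PCR and capillary electrophoresis after 24 h chemical exposure of transfected HepG2 cells. Endogenous factor activity on the BMP response element; gain or loss fitted against DMSO baseline.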

[9] = target: Retinoic acid receptor alpha (Homo sapiens) (UniProt P10276); assay: ATG_DR5_RAR_CIS: Attagene CIS-FACTORIAL HepG2 Assay for human Retinoic Acid Receptor Alpha (RARE), DR5 submotif (AID 2282934); details: HepG2 Attagene cis-factorial RARE DR5 reporter, mRNA; actives raise or lower the signal;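 on AC50: reporter responds to endogenous RAR alpha beta and gamma in HepG2 not RARA alone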
In short: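 Reporter transcripts from a DR5-regulated unit, measured via RT-PCR plus capillary electrophoresis, reflect endogenous RAR activity in transiently transfected human HepG2 liver cells. Exposure lasted 24 h; gain or loss of signal scored against DMSO.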

[10] = target: Transcription factor E2F1 (Homo sapiens) (UniProt Q01094); assay: ATG_E2F_CIS: Attagene CIS-FACTORIAL HepG2 Assay for human E2F Transcription Factor 1 (AID 2282935); details: HepG2 Attagene cis-reporter, E2F reporter RNA transcripts; actives raise or lower the signal
In short: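 Gain or loss of reporter transcript, fitted against DMSO, reflects E2F1-driven transcription. Transiently transfected HepG2 dosed 24 h before RNA isolation. Quantified by fluorescent RT-PCR products separated by capillary electrophoresis.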

[11] = ATG_M_61_CIS: Attagene CIS-FACTORIAL HepG2 Assay for M61 Transcription Factor (Internal Marker) (AID 2282937); details: HepG2 Attagene CIS-FACTORIAL M61 internal marker reporter; actives raise or lower the signal
In short: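 Background-control endpoint: HepG2 cells with cis-regulated reporter constructs, 24 h exposure, reporter mRNA detected via fluorescent primer extension and capillary electrophoresis; values from bidirectional fitting with DMSO baseline.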

[12] = ATG_EGR_CIS: Attagene CIS-FACTORIAL HepG2 Assay for human Early Growth Response 1 (EGR1) (AID 2282938); details: HepG2 Attagene CIS-FACTORIAL EGR reporter mRNA; actives raise or lower the signal
In short: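 Endpoint derived by bidirectional fitting versus DMSO vehicle. Method: cis-promoter reporter units transfected into HepG2, 24 h dosing, RNA isolation, RT-PCR with 6-FAM primer extension and HpaI digestion, then capillary electrophoresis fluorescence detection.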

[13] = ATG_M_19_CIS: Attagene CIS-FACTORIAL HepG2 Assay for M19 Transcription Factor (Internal Marker) (AID 2282939); details: HepG2 Attagene CIS-FACTORIAL M19 internal marker reporter; actives raise or lower the signal
In short: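 Readout: fluorescent reporter-transcript fragments by capillary electrophoresis after RT-PCR. Human HepG2 liver cells carried transfected MRTU constructs reporting endogenous transcription-factor activity; exposure 24 h. Gain or loss of signal fitted relative to DMSO.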

[14] = ATG_Ets_CIS: Attagene CIS-FACTORIAL HepG2 Assay for human Erythroblast Transformation Specific (ETS) (AID 2282941); details: HepG2 ETS cis-reporter transcription, actives raise or lower the signal
In short: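 RT-PCR/capillary electrophoresis fluorescence read-out of reporter mRNA; HepG2 transient multi-reporter transfection; 24 h compound exposure; gain or loss of signal fitted bidirectionally relative to DMSO.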

[15] = target: Hepatocyte nuclear factor 3-beta (Homo sapiens) (UniProt Q9Y261); assay: ATG_FoxA2_CIS: Attagene CIS-FACTORIAL HepG2 Assay for human Forkhead box A2 (FOXA2) (AID 2282942); details: HepG2 cis-reporter transcription factor activity, 24 h; actives raise or lower the signal
In short: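 Measured: reporter mRNA induction or loss in HepG2 transiently carrying multiple cis-regulated reporter units, 24 h after dosing. Quantified by RT-PCR plus capillary electrophoresis, normalised to DMSO.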

[16] = ATG_FoxO_CIS: Attagene CIS-FACTORIAL HepG2 Assay for human Forkhead box O (FoxO) (AID 2282943); details: HepG2 Attagene cis-reporter, FoxO element, mRNA; actives raise or lower the signal
In short: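 Endogenous transcription factor activity read from multiplexed cis-promoter reporter transcripts in transiently transfected HepG2, 24 h after dosing. Reporter RNA measured via RT-PCR plus capillary electrophoresis of FAM-labeled products; gain or loss relative to DMSO.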

[17] = ATG_GATA_CIS: Attagene CIS-FACTORIAL HepG2 Assay for human GATA Binding Protein (AID 2282944); details: HepG2 GATA cis-element reporter, Attagene multiplex mRNA; actives raise or lower the signal
In short: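 Read-out: fluorescent reporter mRNA fragments resolved by capillary electrophoresis after RT-PCR. Human liver HepG2 cells carried transiently transfected cis-regulated reporter constructs; chemicals incubated 24 h; gain or loss of signal fitted relative to DMSO.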

[18] = ATG_GLI_CIS: Attagene CIS-FACTORIAL HepG2 Assay for human Zinc Finger Protein GLI1 (AID 2282945); details: HepG2, Attagene cis-factorial reporter mRNA, GLI element; actives raise or lower the signal
In short: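 Bidirectional curve fits relative to DMSO, using reporter mRNA levels from RT-PCR plus capillary electrophoresis. Cells were HepG2 transiently carrying cis-regulated reporter constructs, harvested 24 h after dosing.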

[19] = ATG_E_Box_CIS: Attagene CIS-FACTORIAL HepG2 Assay for human Enhancer Box (E-box) (AID 2282936); details: HepG2 E-box cis-reporter transcription, actives raise or lower the signal
In short: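 E-box-driven reporter transcripts measured in transiently transfected HepG2 after 24 h exposure: RNA reverse-transcribed, PCR-amplified, fluorescently labelled, digested and resolved by capillary electrophoresis. Gain or loss relative to DMSO.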

Measured: AC50

Chain of Retinoic acid receptor alpha (Homo sapiens) (P10276 whole entry, looked up): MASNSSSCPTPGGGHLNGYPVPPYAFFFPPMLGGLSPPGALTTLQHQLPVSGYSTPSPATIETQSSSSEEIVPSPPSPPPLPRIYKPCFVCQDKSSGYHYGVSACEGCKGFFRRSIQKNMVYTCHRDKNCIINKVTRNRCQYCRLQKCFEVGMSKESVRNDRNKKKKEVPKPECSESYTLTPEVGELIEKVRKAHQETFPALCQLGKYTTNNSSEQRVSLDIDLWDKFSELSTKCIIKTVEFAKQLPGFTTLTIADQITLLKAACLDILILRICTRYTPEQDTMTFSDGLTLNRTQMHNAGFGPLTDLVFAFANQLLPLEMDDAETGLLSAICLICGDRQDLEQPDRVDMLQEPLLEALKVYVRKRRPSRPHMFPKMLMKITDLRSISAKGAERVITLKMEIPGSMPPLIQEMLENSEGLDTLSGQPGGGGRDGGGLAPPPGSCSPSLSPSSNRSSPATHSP
Chain of Hepatocyte nuclear factor 3-beta (Homo sapiens) (Q9Y261 whole entry, looked up): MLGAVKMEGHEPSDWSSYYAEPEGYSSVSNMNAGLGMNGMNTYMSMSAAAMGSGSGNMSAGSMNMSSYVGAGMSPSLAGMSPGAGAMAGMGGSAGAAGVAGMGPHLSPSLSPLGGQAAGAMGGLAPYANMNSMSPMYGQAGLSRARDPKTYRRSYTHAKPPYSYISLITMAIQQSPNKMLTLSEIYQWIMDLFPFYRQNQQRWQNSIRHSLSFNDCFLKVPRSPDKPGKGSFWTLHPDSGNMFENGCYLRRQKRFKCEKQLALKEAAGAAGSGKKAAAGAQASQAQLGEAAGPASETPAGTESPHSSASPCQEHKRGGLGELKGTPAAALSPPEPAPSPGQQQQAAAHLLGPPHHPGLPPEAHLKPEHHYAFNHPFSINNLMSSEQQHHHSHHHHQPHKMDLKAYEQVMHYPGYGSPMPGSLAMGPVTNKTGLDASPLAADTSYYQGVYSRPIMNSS
Chain of CCAAT/enhancer-binding protein beta (Homo sapiens) (P17676 whole entry, looked up, the tested form may be a part): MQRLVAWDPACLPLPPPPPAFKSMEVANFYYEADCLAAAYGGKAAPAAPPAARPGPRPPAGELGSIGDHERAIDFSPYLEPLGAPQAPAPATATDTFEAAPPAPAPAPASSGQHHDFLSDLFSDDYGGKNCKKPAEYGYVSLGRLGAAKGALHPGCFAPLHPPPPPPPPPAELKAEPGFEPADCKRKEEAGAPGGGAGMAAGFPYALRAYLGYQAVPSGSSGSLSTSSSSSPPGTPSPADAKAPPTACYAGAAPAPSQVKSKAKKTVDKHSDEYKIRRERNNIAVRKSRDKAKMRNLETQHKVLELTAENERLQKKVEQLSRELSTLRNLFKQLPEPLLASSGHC
Chain of Transcription factor E2F1 (Homo sapiens) (Q01094 whole entry, looked up): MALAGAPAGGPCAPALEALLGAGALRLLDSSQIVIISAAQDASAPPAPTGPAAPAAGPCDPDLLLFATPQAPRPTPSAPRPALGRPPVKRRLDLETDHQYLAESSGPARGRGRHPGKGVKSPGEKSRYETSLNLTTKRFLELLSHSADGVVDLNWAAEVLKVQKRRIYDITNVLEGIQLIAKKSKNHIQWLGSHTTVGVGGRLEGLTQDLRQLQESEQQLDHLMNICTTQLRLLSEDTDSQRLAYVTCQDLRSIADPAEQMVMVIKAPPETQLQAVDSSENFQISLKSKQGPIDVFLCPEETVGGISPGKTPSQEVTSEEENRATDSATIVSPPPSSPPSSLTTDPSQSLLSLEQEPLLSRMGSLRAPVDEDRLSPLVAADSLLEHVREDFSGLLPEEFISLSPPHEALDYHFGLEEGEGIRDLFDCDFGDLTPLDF
Chain of Aryl hydrocarbon receptor (Homo sapiens) (P35869 whole entry, looked up): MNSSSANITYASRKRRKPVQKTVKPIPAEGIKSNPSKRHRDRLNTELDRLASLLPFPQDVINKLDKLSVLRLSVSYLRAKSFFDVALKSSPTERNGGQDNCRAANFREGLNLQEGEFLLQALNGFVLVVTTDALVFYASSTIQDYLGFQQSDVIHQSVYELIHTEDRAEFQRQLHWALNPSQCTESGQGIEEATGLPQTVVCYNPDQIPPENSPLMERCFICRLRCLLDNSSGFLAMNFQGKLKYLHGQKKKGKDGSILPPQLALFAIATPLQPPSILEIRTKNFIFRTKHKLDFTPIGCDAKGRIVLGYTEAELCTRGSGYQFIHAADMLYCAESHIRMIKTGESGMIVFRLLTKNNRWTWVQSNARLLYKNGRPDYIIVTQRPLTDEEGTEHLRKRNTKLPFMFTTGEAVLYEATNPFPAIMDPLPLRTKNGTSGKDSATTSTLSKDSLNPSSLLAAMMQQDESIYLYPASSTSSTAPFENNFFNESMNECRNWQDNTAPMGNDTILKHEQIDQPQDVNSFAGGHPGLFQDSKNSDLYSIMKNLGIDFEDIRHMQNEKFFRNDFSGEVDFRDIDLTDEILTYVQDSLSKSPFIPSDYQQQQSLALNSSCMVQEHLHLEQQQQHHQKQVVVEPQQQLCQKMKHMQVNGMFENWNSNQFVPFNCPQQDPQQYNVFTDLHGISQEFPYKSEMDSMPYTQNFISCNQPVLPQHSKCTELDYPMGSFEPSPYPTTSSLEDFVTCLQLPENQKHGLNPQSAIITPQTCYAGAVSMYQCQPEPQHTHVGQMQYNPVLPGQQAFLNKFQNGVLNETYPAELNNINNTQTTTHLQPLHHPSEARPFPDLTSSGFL

C1=CC2C3C=CC(C3)C2C1 (centres undefined)
inactive: [1] | [2] | [3] | [4] | [6] | [7] | [8] | [9] | [10] | [11] | [12] | [13] | [14] | [15] | [16] | [17] | [18]
active: [5] 98.5 µM

OCc1cccc(Oc2ccccc2)c1
inactive: [1] | [2] | [3] | [4] | [5] | [6] | [7] | [8] | [9] | [19] | [11] | [12] | [13] | [14] | [15] | [16] | [17] | [18]

CCc1cc(C(C)(C)C)c(O)c(C(C)(C)C)c1
inactive: [1] | [2] | [5] | [7] | [8] | [10] | [11] | [12] | [13] | [14] | [15] | [17] | [18]
active: [3] 53.9 µM | [4] 23.2 µM | [6] 63.7 µM | [9] 5.23 µM

COC(=O)c1cccnc1
inactive: [1] | [2] | [3] | [4] | [5] | [6] | [7] | [8] | [9] | [19] | [11] | [12] | [13] | [14] | [15] | [16] | [17] | [18]

O=C1OC[C@H](Cc2cccc(O)c2)[C@H]1Cc1cccc(O)c1
inactive: [1] | [2] | [3] | [5] | [6] | [7] | [8] | [9] | [19] | [11] | [12] | [13] | [14] | [15] | [16] | [17] | [18]
active: [4] 13.9 µM

CC1(C)C2=CCCC(C)(C)[C@]23CC[C@H]1C3
active: [3] 112 µM | [4] 100 µM | [6] 100 µM
inactive: [1] | [2] | [5] | [7] | [8] | [9] | [19] | [11] | [12] | [13] | [14] | [16] | [18]

CC(C)(C)OC(=O)c1ccc(O)cc1
active: [6] 70.1 µM
inactive: [1] | [2] | [3] | [4] | [5] | [7] | [8] | [9] | [19] | [11] | [12] | [13] | [14] | [15] | [16] | [17] | [18]

CS(=O)(=O)c1ccc(C2=C(c3ccccc3)C(=O)OC2)cc1
inactive: [1] | [2] | [3] | [4] | [6] | [7] | [8] | [9] | [19] | [11] | [12] | [13] | [14] | [15] | [16] | [17] | [18]
active: [5] 0.0408 µM

CC(=O)O[C@@H]1C[C@@H]2CC[C@@]1(C)C2(C)C
inactive: [1] | [2] | [3] | [4] | [5] | [6] | [7] | [8] | [9] | [19] | [11] | [12] | [13] | [14] | [16] | [17]

CCCCCCCCCCCCCC(=O)OCC(O)CO (centres undefined)
inactive: [1] | [2] | [3] | [4] | [5] | [6] | [7] | [8] | [9] | [19] | [11] | [12] | [13] | [14] | [15] | [16] | [17] | [18]

O=C1NC2NC(=O)NC2N1 (centres undefined)
inactive: [1] | [2] | [3] | [4] | [5] | [6] | [7] | [8] | [9] | [19] | [11] | [12] | [13] | [14] | [15] | [16] | [17] | [18]

Cc1cc(S(=O)(=O)O)ccc1N=Nc1c(O)ccc2ccccc12
active: [5] 2.32 µM
inactive: [1] | [2] | [3] | [4] | [6] | [7] | [8] | [9] | [10] | [11] | [12] | [13] | [14] | [15] | [17] | [18]

CCCOCCO
inactive: [1] | [2] | [3] | [4] | [5] | [6] | [7] | [8] | [9] | [11] | [12] | [13] | [14] | [15] | [16]

CCC(C)S (centres undefined)
inactive: [1] | [2] | [3] | [4] | [5] | [6] | [7] | [8] | [9] | [10] | [11] | [12] | [13] | [14] | [15] | [16] | [17] | [18]

Cc1c(C2(c3cc(Br)c(O)c(Br)c3C)OS(=O)(=O)c3ccccc32)cc(Br)c(O)c1Br
active: [5] 32.5 µM
inactive: [1] | [2] | [3] | [4] | [6] | [7] | [8] | [9] | [10] | [11] | [12] | [13] | [14] | [15] | [16] | [17] | [18]

CC/C=C\CC/C=C/CO
inactive: [1] | [2] | [3] | [4] | [5] | [6] | [7] | [8] | [9] | [10] | [11] | [12] | [13] | [14] | [15] | [16] | [17] | [18]
